# Data from PubChem BioAssay (Tox21).
# Unmarked numbers belong to inactive results. Inconclusive results are not listed. Entries that show only a call come without a potency. Calls of active or inactive are those of the source. Unless noted, the call rests on the fitted dose curve; in most records, active means well fitted curve in the direction sought with a large enough effect in the repeat runs; inconclusive means weak or mixed curves; inactive means no such curve, though single readings can be large; an effect the other way counts as inactive or inconclusive.
# Key:
# [1] = qHTS assay to identify small molecule agonists of the estrogen receptor alpha (ER-alpha) signaling pathway in the presence of an antagonist - cell viability counter screen (AID 1259386);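 further: series mostly up to about 92 µM; cells exposed to compounds for 22 h at 37 °C before the viability read; nearly all actives have a fitted effect of over 30% in size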
# Summary of the method: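 VM7Luc4E2 cells (endogenous full-length ER-alpha, 4×ERE-luciferase) were held 5 days in phenol red-free medium with 10% charcoal-stripped FBS, plated, then given 10.0nM ICI-182,780 and compounds at 15 concentrations for 22hr at 37C; viability read by CellTiter-Fluor fluorescence.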
# [2] = molecular target: Progesterone receptor (Homo sapiens) (UniProt P06401); experiment: qHTS assay to identify small molecule agonists of the progesterone receptor (PR) signaling pathway (AID 1346784; calls by dose curve; further: nearly all actives have a fitted effect of over 30% in size; further: potency means the concentration at half of the fitted maximal effect)
# Summary of the method: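 PR-UAS-bla HEK 293T cells carrying a UAS-driven beta-lactamase reporter were seeded in medium with 2% charcoal-stripped FBS, preincubated 6 hr at 37C, then exposed to compounds in DMSO for 16 hr; agonism was read by LiveBLAzer B/G FRET fluorescence.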
# [3] = molecular target: Progesterone receptor (Homo sapiens) (UniProt P06401); experiment: qHTS assay to identify small molecule antagonists of the progesterone receptor (PR) signaling pathway (AID 1346795; active means well fitted inhibition curve with a large enough effect in the signal ratio in the repeat runs, not every such curve was filed as active; the % refers to the signal ratio)
# Summary of the method: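 PR-UAS-bla HEK293T cells carrying a UAS-driven beta-lactamase reporter were plated in medium with 2% charcoal-stripped FBS and rested 6 hr at 37C. Compounds were added with 1 nM R5020 (final) for 16 hr, then FRET substrate loaded 2 hr at room temperature.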
# [4] = qHTS assay to identify small molecule antagonists of the progesterone receptor (PR) signaling pathway - cell viability counter screen (AID 1346798); further: series mostly up to about 92 µM; nearly all actives have a fitted effect of over 50% in size
# Summary of the method: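 PR-UAS-bla HEK293T cells in medium with 2% charcoal-stripped FBS were treated with compounds plus R5020 for 16 hr at 37C. Cell viability was then read by CellTiter-Glo luminescence after 30 min at room temperature in the same wells.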
# [5] = qHTS assay to identify small molecule agonists of the progesterone receptor (PR) signaling pathway - cell viability counter screen (AID 1346799; calls by dose curve; further: nearly all actives have a fitted effect of over 45% in size)
# Summary of the method: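 PR-UAS-bla HEK293T cells, 3,000 per well in medium with 2% charcoal-stripped FBS, were preincubated 6 hr at 37C, then exposed to compounds for 16 hr; viability was read as CellTiter-Glo luminescence after 30 min at room temperature.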
# [6] = qHTS assay to identify small molecule antagonists of the TGF-beta/Smad signaling pathway - cell viability counter screen (AID 1346824); further: nearly all actives have a fitted effect of over 50% in size
# Summary of the method: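 SBE-bla HEK 293T cells were plated overnight at 37 C, then given compounds in DMSO plus TGF-beta1 (added as 0.25 ng/mL solution) for 5 hr. After the bla read, CellTiter-Glo was added to the same wells and luminescence read after 30 min at room temperature.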
# [7] = qHTS assay to identify small molecule agonists of the TGF-beta/Smad signaling pathway - cell viability counter screen (AID 1346829); further: top concentration of the series differs between compounds; nearly all actives have a fitted effect of over 45% in size
# Summary of the method: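 SBE-bla HEK 293T cells plated overnight, compound exposure 5 hr at 37 C. Viability read in the same wells by CellTiter-Glo luminescence after 30 min at room temperature, following the beta-lactamase read.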
# [8] = qHTS assay to identify small molecule agonists of the TGF-beta/Smad signaling pathway (AID 1346859; active means well fitted activation curve with a large enough effect in the signal ratio in the repeat runs, not every such curve was filed as active; the % refers to the signal ratio; further: series mostly up to about 77 µM)
# Summary of the method: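 HEK 293T cells stably carrying a beta-lactamase reporter driven by the Smad binding element were seeded overnight, exposed to DMSO-dissolved compounds for 5 hr at 37 C, 5% CO2, then loaded with FRET substrate for 2 hr at room temperature.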
# [9] = molecular target: Thyrotropin-releasing hormone receptor (Homo sapiens) (UniProt P34981); experiment: qHTS assay to identify small molecule antagonists of the thyrotropin-releasing hormone receptor (TRHR) signaling pathway (AID 1346877; active means well fitted inhibition curve with a large enough effect in the repeat runs, not every such curve was filed as active; further: series mostly up to about 51 µM)
# Summary of the method: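 TRHR-expressing HEK293 cells were seeded, cultured 18 h at 37 °C, then loaded with calcium dye for 2 h. Compounds were pre-incubated 5 min at room temperature before 1 nM TRH (final) was added, and kinetic fluorescence was recorded for 3 min.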
# [10] = molecular target: Thyrotropin-releasing hormone receptor (Homo sapiens) (UniProt P34981); experiment: qHTS assay to identify small molecule agonists of the thyrotropin-releasing hormone receptor (TRHR) signaling pathway (AID 1346891; calls by dose curve; further: series mostly up to about 58 µM)
# Summary of the method: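 TRHR-expressing HEK293 cells were plated 18 h at 37 °C/5% CO2, loaded with calcium dye 2 h at 37 °C, then given compound in DMSO; fluorescence was read kinetically for 3 min at 1 s intervals.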
# Chain of Progesterone receptor (Homo sapiens) (P06401 whole entry, looked up): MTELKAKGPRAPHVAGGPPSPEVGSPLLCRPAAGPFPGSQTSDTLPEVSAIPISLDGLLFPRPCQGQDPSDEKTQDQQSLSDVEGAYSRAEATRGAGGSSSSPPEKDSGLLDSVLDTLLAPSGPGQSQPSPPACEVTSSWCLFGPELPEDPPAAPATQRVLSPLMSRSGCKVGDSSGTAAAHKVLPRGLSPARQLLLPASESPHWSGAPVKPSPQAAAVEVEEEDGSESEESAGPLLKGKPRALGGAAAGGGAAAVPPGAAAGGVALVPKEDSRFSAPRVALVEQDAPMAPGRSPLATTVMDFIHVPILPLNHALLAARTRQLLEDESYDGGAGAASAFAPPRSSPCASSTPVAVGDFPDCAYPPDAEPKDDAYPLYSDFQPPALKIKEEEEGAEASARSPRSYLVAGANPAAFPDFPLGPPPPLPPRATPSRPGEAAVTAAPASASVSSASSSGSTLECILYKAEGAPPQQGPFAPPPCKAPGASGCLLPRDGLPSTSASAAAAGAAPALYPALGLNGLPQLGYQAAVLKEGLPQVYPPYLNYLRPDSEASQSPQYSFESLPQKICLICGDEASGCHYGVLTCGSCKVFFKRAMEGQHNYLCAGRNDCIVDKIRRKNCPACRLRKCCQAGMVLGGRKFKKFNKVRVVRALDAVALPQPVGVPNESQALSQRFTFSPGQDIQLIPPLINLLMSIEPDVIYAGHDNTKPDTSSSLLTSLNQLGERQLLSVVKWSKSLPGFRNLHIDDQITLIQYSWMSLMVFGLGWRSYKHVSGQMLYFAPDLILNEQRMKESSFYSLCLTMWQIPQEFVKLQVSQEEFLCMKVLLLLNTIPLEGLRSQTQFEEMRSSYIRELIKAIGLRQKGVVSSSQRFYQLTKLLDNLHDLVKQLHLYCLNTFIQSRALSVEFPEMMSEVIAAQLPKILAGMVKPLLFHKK
# Chain of Thyrotropin-releasing hormone receptor (Homo sapiens) (P34981 whole entry, looked up): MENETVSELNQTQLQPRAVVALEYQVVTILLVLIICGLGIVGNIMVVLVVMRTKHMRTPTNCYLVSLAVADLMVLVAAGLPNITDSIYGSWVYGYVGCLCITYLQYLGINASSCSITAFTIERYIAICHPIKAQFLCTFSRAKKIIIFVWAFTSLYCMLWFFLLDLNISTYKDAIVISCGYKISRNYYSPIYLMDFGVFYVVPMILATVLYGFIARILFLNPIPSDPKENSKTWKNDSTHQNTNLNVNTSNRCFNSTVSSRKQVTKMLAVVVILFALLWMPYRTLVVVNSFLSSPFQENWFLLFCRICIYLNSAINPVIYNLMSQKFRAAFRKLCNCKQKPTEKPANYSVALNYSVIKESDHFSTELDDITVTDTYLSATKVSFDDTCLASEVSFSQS
Compound,Potency [1],Potency [2],Potency [3],Potency [4],Potency [5],Potency [6],outcome [7],outcome [8],outcome [9],outcome [10]
Cc1coc2c1CCC(C)C2 (centres undefined),inactive,inactive,inactive,inactive,inactive,inactive,inactive,inactive,,
CC(=O)Nc1cc([As](=O)(O)O)ccc1O,inactive,inactive,inactive,inactive,inactive,inactive,inactive,inactive,inactive,inactive
C[C@@H]1CN(C2CCC(C#N)(c3ccc(F)cc3)CC2)CC[C@]1(C(=O)O)c1ccccc1 (some centres undefined),inactive,inactive,inactive,inactive,inactive,inactive,inactive,inactive,,
COc1cc(OC)nc(NC(=O)NS(=O)(=O)c2ncccc2OCC(F)(F)F)n1,inactive,inactive,inactive,inactive,inactive,inactive,inactive,inactive,,
ClCC(Cl)(Cl)Cl,inactive,inactive,inactive,inactive,inactive,inactive,inactive,,,
O=C(O)c1ccc2[nH]cc(CCCCN3CC=C(c4ccccc4)CC3)c2c1,inactive,inactive,inactive,inactive,inactive,inactive,inactive,inactive,,
CCCCN(CCCCO)N=O,inactive,inactive,inactive,inactive,inactive,inactive,inactive,inactive,inactive,inactive
N#CCNCC#N,inactive,inactive,inactive,inactive,inactive,inactive,inactive,inactive,inactive,inactive
COC(=O)C1=CCCN(C)C1,inactive,inactive,inactive,inactive,inactive,inactive,inactive,inactive,,
CCCCC(=O)Cl,inactive,inactive,inactive,inactive,inactive,inactive,inactive,,,
C=C(C)[C@@H]1CC=C(C=O)CC1,inactive,inactive,inactive,inactive,inactive,inactive,inactive,inactive,,
CCCCCCI,inactive,inactive,inactive,inactive,,inactive,inactive,inactive,,
CC(C)CC#N,inactive,inactive,inactive,inactive,inactive,inactive,inactive,,inactive,inactive
Cc1ncsc1CCCl,inactive,inactive,inactive,inactive,,inactive,inactive,inactive,inactive,inactive
[As]#[In],inactive,inactive,inactive,inactive,,inactive,inactive,inactive,inactive,inactive
CC(C(O)c1ccccc1)N(C)C/C=C/c1ccccc1 (centres undefined),inactive,inactive,inactive,inactive,,inactive,inactive,inactive,,
CC(C)(C)OC(=O)c1ncn2c1[C@@H]1CCCN1C(=O)c1c(Br)cccc1-2,inactive,inactive,inactive,inactive,inactive,inactive,inactive,,inactive,inactive
O=S(=O)(O)C(F)(F)C(F)(F)C(F)(F)C(F)(F)C(F)(F)C(F)(F)F,inactive,inactive,inactive,inactive,,inactive,inactive,inactive,,
O=C(O)C(Br)CBr (centres undefined),inactive,5.54 µM (active),inactive,inactive,inactive,inactive,inactive,inactive,inactive,inactive
CCC1(c2ccccc2)C(=O)NC(=O)NC1=O,inactive,inactive,inactive,inactive,inactive,inactive,inactive,inactive,inactive,inactive
OC(c1ccccc1)(c1ccccc1)C1CCNCC1,inactive,inactive,inactive,inactive,inactive,inactive,inactive,,inactive,inactive
CN1C[C@@H](NS(=O)(=O)N(C)C)C[C@@H]2c3cccc4c3c(cn4C)C[C@H]21,inactive,inactive,inactive,inactive,inactive,inactive,inactive,,inactive,inactive
OCCSCSCCO,inactive,inactive,inactive,inactive,inactive,inactive,inactive,,inactive,inactive
C[N+](=O)[O-],inactive,inactive,inactive,inactive,inactive,inactive,inactive,,inactive,inactive
CCC(=O)c1ccccc1,inactive,inactive,inactive,inactive,inactive,inactive,inactive,inactive,inactive,inactive
CCOC(=O)CP(=O)(OCC)OCC,inactive,inactive,inactive,inactive,inactive,inactive,inactive,,inactive,inactive
CC(Cl)(Cl)[N+](=O)[O-],inactive,inactive,inactive,inactive,inactive,inactive,inactive,inactive,inactive,inactive
CCCCc1ccc(O)cc1,inactive,inactive,inactive,inactive,inactive,inactive,inactive,inactive,inactive,inactive
